{"source": "paper PMC10668032", "about": "“Altered binding affinity of SIX1-Q177R correlates with enhanced WNT5A and WNT pathway effector expression in Wilms tumor”", "note": "The full ranking holds about 33,000 sequences; the median of “e-score” is about -0.05, and the highest 2% start at about 0.38. This is one part of a sample in which the highest values are shown more often than they occur."}
{"target": "T1, SIX1-Q177R homeodomain (human, UniProt Q15475 108-198, Q177R)", "T1 sequence": "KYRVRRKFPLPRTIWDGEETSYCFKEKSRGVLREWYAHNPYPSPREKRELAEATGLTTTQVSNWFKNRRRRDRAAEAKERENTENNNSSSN", "experiment": "universal protein binding microarray; Universal all-10-mer PBM (8x60K, AMADID 030236), 300 nM GST-tagged protein, Alexa Fluor 488 anti-GST; buffer, salt, pH and temperature not stated (as in Berger); high values mean tight binding", "conditions": "protein: ivt; tags: N-terminal GST; dsDNA, one strand shown", "method_in_brief": "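After in vitro transcription/translation, GST-tagged homeodomains were quantified against a recombinant GST standard curve by anti-GST western blot. They were then placed in duplicate at 300 nM final concentration on universal 'all 10-mer' protein binding microarrays of 8×60K format.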", "units": {"binding signal": "E-score"}}
{"sequence": "ACGAACAC", "binding signal": "0.3992 ± 0.00182"}
{"sequence": "ATCCCGTG", "binding signal": "0.228 ± 0.0211"}
{"sequence": "TCCTAGGA", "binding signal": "0.22 ± 0.0107"}
{"sequence": "TCGTGTCA", "binding signal": "0.4434 ± 0.00419"}
{"sequence": "ACGCGCAG", "binding signal": "0.175 ± 0.0335"}
{"sequence": "CAGTGTCC", "binding signal": "0.374 ± 0.0168"}
{"sequence": "ATGTACAC", "binding signal": "0.435 ± 0.00667"}
{"sequence": "ACCCTTAC", "binding signal": "0.158 ± 0.0125"}
{"sequence": "AAACACCC", "binding signal": "0.45 ± 0.00506"}
{"sequence": "TGTCTAAA", "binding signal": "0.199 ± 0.0261"}
{"sequence": "CGCACACG", "binding signal": "0.24 ± 0.0245"}
{"sequence": "ATACACGA", "binding signal": "0.38 ± 0.00658"}
{"sequence": "CACCCGTG", "binding signal": "0.3705 ± 0.00306"}
{"sequence": "CACCTTAG", "binding signal": "0.286 ± 0.00858"}
{"sequence": "AGTGACAC", "binding signal": "0.469 ± 0.00575"}
{"sequence": "CACCTGCA", "binding signal": "0.213 ± 0.0191"}
{"sequence": "GAGTACAC", "binding signal": "0.4362 ± 0.00255"}
{"sequence": "ACGGGTGC", "binding signal": "0.237 ± 0.00406"}
{"sequence": "CAGTGTTC", "binding signal": "0.355 ± 0.0115"}
{"sequence": "TACCCCCA", "binding signal": "0.304 ± 0.00484"}
{"sequence": "CACTCTCC", "binding signal": "0.192 ± 0.0425"}
{"sequence": "AGTGCACA", "binding signal": "0.171 ± 0.00742"}
{"sequence": "ACGATAGT", "binding signal": "0.157 ± 0.0172"}
{"sequence": "CCCAAACA", "binding signal": "0.208 ± 0.0371"}
{"sequence": "CGACCCCG", "binding signal": "0.255 ± 0.0544"}
{"sequence": "GTGTATAA", "binding signal": "0.376 ± 0.0114"}
{"sequence": "AACACGGG", "binding signal": "0.432 ± 0.00733"}
{"sequence": "GGACCCCC", "binding signal": "0.26 ± 0.0595"}
{"sequence": "CCCCAAGC", "binding signal": "0.228 ± 0.0222"}
{"sequence": "CCAGTAAC", "binding signal": "0.161 ± 0.0301"}
{"sequence": "AACACGAG", "binding signal": "0.361 ± 0.00448"}
{"sequence": "ACTCCGTG", "binding signal": "0.253 ± 0.00334"}
{"sequence": "CCACTCGC", "binding signal": "0.222 ± 0.00987"}
{"sequence": "ACATGGGT", "binding signal": "0.209 ± 0.0274"}
{"sequence": "CACTAGGC", "binding signal": "0.221 ± 0.00293"}
{"sequence": "CTCCCGAC", "binding signal": "0.1532 ± 0.000212"}
{"sequence": "ACACGAAT", "binding signal": "0.31 ± 0.00916"}
{"sequence": "AACACCAG", "binding signal": "0.4653 ± 0.00151"}
{"sequence": "GGTTACAC", "binding signal": "0.4536 ± 0.000905"}
{"sequence": "CGGTGAGA", "binding signal": "0.177 ± 0.0168"}
{"sequence": "ACTGACCC", "binding signal": "0.213 ± 0.011"}
{"sequence": "ACACCCTG", "binding signal": "0.4727 ± 0.000955"}
{"sequence": "CACCCCAC", "binding signal": "0.355 ± 0.0406"}
{"sequence": "AGTGATAC", "binding signal": "0.265 ± 0.0283"}
{"sequence": "GGAAACAC", "binding signal": "0.374 ± 0.004"}
{"sequence": "AGCACCTC", "binding signal": "0.178 ± 0.00186"}
{"sequence": "GTACTGAC", "binding signal": "0.172 ± 0.0189"}
{"sequence": "ACTGCGTG", "binding signal": "0.29 ± 0.0171"}
{"sequence": "CAACGCCA", "binding signal": "0.175 ± 0.0166"}
{"sequence": "CACTTGTC", "binding signal": "0.161 ± 0.0236"}
{"sequence": "GGGATACC", "binding signal": "0.341 ± 0.00451"}
{"sequence": "ACACTCTA", "binding signal": "0.367 ± 0.0161"}
{"sequence": "GAGTATAC", "binding signal": "0.157 ± 0.0409"}
{"sequence": "AAGAGTGT", "binding signal": "0.363 ± 0.0349"}
{"sequence": "TAGTGTAA", "binding signal": "0.408 ± 0.0318"}
{"sequence": "CATTGGGG", "binding signal": "0.162 ± 0.00379"}
{"sequence": "ACACGGCT", "binding signal": "0.3983 ± 0.00124"}
{"sequence": "ACCCCACT", "binding signal": "0.207 ± 0.00426"}
{"sequence": "TGGGGTAA", "binding signal": "0.26 ± 0.0142"}
{"sequence": "ATATACCG", "binding signal": "0.15 ± 0.0185"}
{"sequence": "CCACCTTC", "binding signal": "0.19 ± 0.00382"}
{"sequence": "CAAACCCC", "binding signal": "0.197 ± 0.0505"}
{"sequence": "AAGGGTAT", "binding signal": "0.262 ± 0.0281"}
{"sequence": "CCCCCGAC", "binding signal": "0.272 ± 0.00679"}
{"sequence": "ATAGTATA", "binding signal": "0.175 ± 0.0632"}
{"sequence": "AAGACACA", "binding signal": "0.174 ± 0.0361"}
{"sequence": "ACTTACGC", "binding signal": "0.164 ± 0.00788"}
{"sequence": "GGGTAGTA", "binding signal": "0.161 ± 0.0206"}
{"sequence": "CACGACCC", "binding signal": "0.32 ± 0.0093"}
{"sequence": "CAAAATAC", "binding signal": "0.162 ± 0.0251"}
{"sequence": "TAACACAA", "binding signal": "0.216 ± 0.0241"}
{"sequence": "ACCGTGCC", "binding signal": "0.179 ± 0.0325"}
{"sequence": "CCCGACGC", "binding signal": "0.151 ± 0.00346"}
{"sequence": "TACCCTGA", "binding signal": "0.185 ± 0.0156"}
{"sequence": "GGCGTGTA", "binding signal": "0.4378 ± 0.00204"}
{"sequence": "GTGTGGCA", "binding signal": "0.246 ± 0.0251"}
{"sequence": "AGGGTGCA", "binding signal": "0.265 ± 0.0337"}
{"sequence": "ACCCGACC", "binding signal": "0.223 ± 0.0107"}
{"sequence": "ATGACTCC", "binding signal": "0.273 ± 0.00839"}
{"sequence": "AACCCCCA", "binding signal": "0.209 ± 0.0281"}
{"sequence": "CACCGCGG", "binding signal": "0.3509 ± 0.00344"}
{"sequence": "ACCTGTAT", "binding signal": "0.17 ± 0.00632"}
{"sequence": "CACCGTAG", "binding signal": "0.255 ± 0.00273"}
{"sequence": "TACTCCGA", "binding signal": "0.211 ± 0.0155"}
{"sequence": "CCGAACCC", "binding signal": "0.186 ± 0.0116"}
{"sequence": "GTTCGGTA", "binding signal": "0.156 ± 0.0218"}
{"sequence": "ACACCTTC", "binding signal": "0.46 ± 0.0107"}
{"sequence": "ACACGCTA", "binding signal": "0.383 ± 0.0134"}
{"sequence": "CACCGGCC", "binding signal": "0.251 ± 0.0167"}
{"sequence": "CGCGACAC", "binding signal": "0.4355 ± 0.00314"}
{"sequence": "AACCCCAT", "binding signal": "0.169 ± 0.00626"}
{"sequence": "GATCAACA", "binding signal": "0.206 ± 0.00474"}
{"sequence": "ACACCCTC", "binding signal": "0.4743 ± 0.00338"}
{"sequence": "CCCGGGGA", "binding signal": "0.206 ± 0.0149"}
{"sequence": "AGTGTTTC", "binding signal": "0.299 ± 0.0238"}
{"sequence": "ATCTTACA", "binding signal": "0.262 ± 0.0268"}
{"sequence": "AGTGTCAA", "binding signal": "0.424 ± 0.0101"}
{"sequence": "CCCGCGTC", "binding signal": "0.193 ± 0.0507"}
{"sequence": "GTGTTCAA", "binding signal": "0.3855 ± 0.00337"}
{"sequence": "CCCACCAC", "binding signal": "0.158 ± 0.0233"}
{"sequence": "AAACCTGG", "binding signal": "0.169 ± 0.0219"}
{"sequence": "CCGTTGAC", "binding signal": "0.16 ± 0.0161"}
{"sequence": "CTGGACAC", "binding signal": "0.406 ± 0.0173"}
{"sequence": "GGGGTACA", "binding signal": "0.329 ± 0.00694"}
{"sequence": "ATAAACAC", "binding signal": "0.365 ± 0.0198"}
{"sequence": "ATAGTGTA", "binding signal": "0.391 ± 0.0352"}
{"sequence": "CCGCAAGG", "binding signal": "0.15 ± 0.00344"}
{"sequence": "AACACTAA", "binding signal": "0.336 ± 0.0111"}
{"sequence": "GGGTAGGA", "binding signal": "0.213 ± 0.0147"}
{"sequence": "AGTAACCC", "binding signal": "0.201 ± 0.0162"}
